The source of these data is publication PMC7862700, “An all-to-all approach to the identification of sequence-specific readers for epigenetic DNA modifications on cytosine”.

What all share (assay): DAPPL (digital affinity profiling via proximity ligation, sequencing); 10 mM Tris-HCl pH 7.5, 50 mM NaCl, 1 mM DTT, 4% glycerol, room temperature, 30 min; GST-TFs on glutathione beads, 16-mer random dsDNA library, 0.1% formaldehyde crosslink after washing; high values mean tight binding
The target of one assay is T1, FEV (Homo sapiens, UniProt Q99581 1-238).
T1 sequence: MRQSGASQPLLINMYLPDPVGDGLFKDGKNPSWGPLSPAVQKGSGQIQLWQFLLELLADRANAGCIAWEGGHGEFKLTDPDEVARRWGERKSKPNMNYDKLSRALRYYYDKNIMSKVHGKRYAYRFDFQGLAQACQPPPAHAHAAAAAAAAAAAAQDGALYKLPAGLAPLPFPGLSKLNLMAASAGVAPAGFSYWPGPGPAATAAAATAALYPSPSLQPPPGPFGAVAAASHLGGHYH
The settings on record: protein: recombinant; tags: N-terminal GST; dsDNA, one strand shown. In a few lines:
(§1)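 Human transcription factors were made in yeast as GST fusions, captured on glutathione beads and barcoded with DNA. With a tag-only sample included, the pool was incubated with 200 nmole of a random double-stranded 16-mer DNA library in Tris/NaCl/DTT/glycerol buffer at room temperature for 30 min, then crosslinked with 0.1% formaldehyde after washing, ligated by proximity, amplified and sequenced. For binding signal, each hexamer's read frequency for a factor is divided by its frequency for the tag-only sample.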

Another assay deals with ETV5 (Homo sapiens, UniProt P41161 1-510). To be noted: protein: recombinant; tags: N-terminal GST; dsDNA, one strand shown. Put shortly:
as §1

In a further assay the target is HSF1 (Homo sapiens, UniProt Q00613 1-529). The settings on record: protein: recombinant; tags: N-terminal GST; chain copies: 3; dsDNA, one strand shown. In a few lines: as §1
HSF1, sequence (Q00613 whole entry): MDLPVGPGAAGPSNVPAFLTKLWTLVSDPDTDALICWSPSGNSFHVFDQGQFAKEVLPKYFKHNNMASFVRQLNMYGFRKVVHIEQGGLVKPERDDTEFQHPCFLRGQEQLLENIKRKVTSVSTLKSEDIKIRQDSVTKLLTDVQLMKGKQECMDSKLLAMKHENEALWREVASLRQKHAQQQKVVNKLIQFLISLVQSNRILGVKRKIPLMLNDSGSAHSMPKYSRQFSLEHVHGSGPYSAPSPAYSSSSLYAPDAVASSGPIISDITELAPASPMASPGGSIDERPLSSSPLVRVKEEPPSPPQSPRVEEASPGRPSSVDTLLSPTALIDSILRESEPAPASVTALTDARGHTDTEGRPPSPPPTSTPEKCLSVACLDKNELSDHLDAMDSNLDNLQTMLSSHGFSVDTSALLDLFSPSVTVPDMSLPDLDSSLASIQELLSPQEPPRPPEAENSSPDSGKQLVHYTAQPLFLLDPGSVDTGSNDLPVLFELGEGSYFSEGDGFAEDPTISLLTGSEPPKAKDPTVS
The target in a further assay is T2, SPIC (Homo sapiens, UniProt Q8N5J4 1-248).
T2 sequence: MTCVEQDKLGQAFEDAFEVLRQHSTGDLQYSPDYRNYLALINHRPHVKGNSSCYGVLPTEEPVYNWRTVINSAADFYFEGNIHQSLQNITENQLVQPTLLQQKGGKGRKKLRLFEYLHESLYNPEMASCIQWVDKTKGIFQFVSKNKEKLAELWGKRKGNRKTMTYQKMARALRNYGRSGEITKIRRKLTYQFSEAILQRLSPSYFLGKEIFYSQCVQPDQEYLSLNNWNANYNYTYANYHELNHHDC
The settings on record: protein: recombinant; tags: N-terminal GST; dsDNA, one strand shown. In a few lines: as §1

The next assay deals with ELF4 (Homo sapiens, UniProt Q99607 1-663). To be noted: protein: recombinant; tags: N-terminal GST; dsDNA, one strand shown. In a few lines: as §1
ELF4, sequence (Q99607 whole entry): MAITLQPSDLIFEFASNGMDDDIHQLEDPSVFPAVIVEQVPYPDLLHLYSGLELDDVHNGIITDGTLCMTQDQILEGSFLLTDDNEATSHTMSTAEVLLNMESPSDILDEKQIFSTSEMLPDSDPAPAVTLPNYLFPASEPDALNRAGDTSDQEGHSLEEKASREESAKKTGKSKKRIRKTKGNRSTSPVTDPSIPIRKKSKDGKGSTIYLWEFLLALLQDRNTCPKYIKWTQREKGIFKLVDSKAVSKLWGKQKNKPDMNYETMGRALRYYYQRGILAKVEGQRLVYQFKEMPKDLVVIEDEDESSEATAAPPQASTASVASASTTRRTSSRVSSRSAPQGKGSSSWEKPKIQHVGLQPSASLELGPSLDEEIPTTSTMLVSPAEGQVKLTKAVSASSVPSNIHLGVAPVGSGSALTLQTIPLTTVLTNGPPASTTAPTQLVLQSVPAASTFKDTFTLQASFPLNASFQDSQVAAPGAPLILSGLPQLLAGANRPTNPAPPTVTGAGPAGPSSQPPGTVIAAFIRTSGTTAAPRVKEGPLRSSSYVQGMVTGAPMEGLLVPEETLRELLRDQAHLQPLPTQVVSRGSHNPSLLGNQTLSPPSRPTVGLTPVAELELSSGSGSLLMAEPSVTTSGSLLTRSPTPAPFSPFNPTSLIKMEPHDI
In a further assay the target is T3, ELK4 (Homo sapiens, UniProt P28324-2 1-405).
T3 sequence: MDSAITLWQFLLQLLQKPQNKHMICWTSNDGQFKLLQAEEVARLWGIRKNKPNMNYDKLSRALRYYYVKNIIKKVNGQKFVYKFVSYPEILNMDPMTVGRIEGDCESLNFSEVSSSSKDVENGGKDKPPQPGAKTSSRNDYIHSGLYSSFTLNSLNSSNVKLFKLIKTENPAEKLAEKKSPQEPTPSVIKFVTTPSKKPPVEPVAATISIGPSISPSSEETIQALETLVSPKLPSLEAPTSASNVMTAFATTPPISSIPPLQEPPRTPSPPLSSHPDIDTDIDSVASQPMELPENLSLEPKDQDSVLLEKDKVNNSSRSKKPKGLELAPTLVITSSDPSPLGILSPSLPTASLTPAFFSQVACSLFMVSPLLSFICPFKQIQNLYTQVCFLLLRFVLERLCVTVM
To be noted: protein: recombinant; tags: N-terminal GST; dsDNA, one strand shown. In a few lines:
as §1

Another assay has as its target T4, ETV2 (Homo sapiens, UniProt O00321 1-342).
T4 sequence: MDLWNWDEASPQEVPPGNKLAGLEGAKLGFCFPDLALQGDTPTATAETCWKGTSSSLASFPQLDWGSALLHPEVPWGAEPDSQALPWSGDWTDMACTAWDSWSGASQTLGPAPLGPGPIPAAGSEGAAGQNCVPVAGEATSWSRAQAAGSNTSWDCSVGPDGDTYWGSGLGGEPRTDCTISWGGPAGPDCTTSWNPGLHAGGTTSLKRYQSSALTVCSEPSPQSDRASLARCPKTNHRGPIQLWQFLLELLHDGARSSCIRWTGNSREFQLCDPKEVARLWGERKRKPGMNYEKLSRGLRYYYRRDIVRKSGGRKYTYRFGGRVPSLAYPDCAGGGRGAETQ
The settings on record: protein: recombinant; tags: N-terminal GST; dsDNA, one strand shown. In a few lines:
as §1

The target in a further assay is T5, ELF3 (Homo sapiens, UniProt P78545 1-371).
T5 sequence: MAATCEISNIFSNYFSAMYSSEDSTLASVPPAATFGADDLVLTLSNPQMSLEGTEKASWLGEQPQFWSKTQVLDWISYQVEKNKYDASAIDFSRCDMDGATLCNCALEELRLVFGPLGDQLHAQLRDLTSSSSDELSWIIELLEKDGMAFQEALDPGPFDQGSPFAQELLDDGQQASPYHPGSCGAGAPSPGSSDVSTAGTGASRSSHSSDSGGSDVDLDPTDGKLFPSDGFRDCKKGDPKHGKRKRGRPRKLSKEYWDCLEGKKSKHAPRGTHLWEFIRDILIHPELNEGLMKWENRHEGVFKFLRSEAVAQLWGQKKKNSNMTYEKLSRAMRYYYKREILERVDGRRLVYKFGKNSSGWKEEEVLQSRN
The settings on record: protein: recombinant; tags: N-terminal GST; dsDNA, one strand shown. In a few lines:
as §1

For another assay, the target named is CRX (Homo sapiens, UniProt O43186 1-299). To be noted: protein: recombinant; tags: N-terminal GST; dsDNA, one strand shown. In a few lines:
as §1

For another assay, the target named is ETV1 (Homo sapiens, UniProt P50549 1-477). The settings on record: protein: recombinant; tags: N-terminal GST; dsDNA, one strand shown. In a few lines: as §1
ETV1, sequence (P50549 whole entry): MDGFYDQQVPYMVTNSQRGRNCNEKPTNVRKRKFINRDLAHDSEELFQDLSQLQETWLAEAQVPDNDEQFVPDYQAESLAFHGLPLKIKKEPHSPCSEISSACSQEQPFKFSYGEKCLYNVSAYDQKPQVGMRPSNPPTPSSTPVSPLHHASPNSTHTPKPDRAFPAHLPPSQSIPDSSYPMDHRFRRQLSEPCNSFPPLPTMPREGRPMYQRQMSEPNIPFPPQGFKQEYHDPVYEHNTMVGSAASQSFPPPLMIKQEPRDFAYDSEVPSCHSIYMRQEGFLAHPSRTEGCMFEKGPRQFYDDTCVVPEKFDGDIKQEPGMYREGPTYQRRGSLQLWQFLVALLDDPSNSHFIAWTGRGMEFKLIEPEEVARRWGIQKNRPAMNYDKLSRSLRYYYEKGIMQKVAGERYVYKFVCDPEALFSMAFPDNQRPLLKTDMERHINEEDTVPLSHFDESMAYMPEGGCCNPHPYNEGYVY
Another assay deals with T6, ERF (Homo sapiens, UniProt P50548 1-548).
T6 sequence: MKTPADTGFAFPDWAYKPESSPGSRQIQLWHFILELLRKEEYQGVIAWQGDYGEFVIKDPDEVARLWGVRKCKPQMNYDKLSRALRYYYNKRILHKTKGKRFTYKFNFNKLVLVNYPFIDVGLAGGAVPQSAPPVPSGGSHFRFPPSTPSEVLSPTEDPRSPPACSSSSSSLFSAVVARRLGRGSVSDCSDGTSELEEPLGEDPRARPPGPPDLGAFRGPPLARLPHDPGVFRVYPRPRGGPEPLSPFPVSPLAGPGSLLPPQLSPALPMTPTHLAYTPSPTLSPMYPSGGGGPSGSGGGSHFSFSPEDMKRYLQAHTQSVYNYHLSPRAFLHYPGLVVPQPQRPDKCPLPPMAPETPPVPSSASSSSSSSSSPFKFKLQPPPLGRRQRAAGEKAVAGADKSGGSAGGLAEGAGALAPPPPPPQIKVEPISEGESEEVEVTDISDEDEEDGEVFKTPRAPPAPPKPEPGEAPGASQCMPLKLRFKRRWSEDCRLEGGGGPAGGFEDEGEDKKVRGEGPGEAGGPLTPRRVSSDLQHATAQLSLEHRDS
To be noted: protein: recombinant; tags: N-terminal GST; dsDNA, one strand shown. In a few lines: as §1

The target of the next assay is T7, ETV3L (Homo sapiens, UniProt Q6ZN32 1-361).
T7 sequence: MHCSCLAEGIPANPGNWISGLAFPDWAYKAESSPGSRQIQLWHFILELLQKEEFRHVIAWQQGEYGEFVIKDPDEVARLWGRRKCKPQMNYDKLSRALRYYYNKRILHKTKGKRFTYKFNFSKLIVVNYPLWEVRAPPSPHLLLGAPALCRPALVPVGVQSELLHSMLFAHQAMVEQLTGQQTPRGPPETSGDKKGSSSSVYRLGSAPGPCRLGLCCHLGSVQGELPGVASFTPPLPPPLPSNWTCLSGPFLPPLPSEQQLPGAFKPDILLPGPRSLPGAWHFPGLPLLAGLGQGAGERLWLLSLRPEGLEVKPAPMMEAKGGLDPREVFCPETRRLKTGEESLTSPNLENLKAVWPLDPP
To be noted: protein: recombinant; tags: N-terminal GST; dsDNA, one strand shown. In a few lines: as §1

For the next assay, the target named is T8, ETS2 (Homo sapiens, UniProt P15036 1-469).
T8 sequence: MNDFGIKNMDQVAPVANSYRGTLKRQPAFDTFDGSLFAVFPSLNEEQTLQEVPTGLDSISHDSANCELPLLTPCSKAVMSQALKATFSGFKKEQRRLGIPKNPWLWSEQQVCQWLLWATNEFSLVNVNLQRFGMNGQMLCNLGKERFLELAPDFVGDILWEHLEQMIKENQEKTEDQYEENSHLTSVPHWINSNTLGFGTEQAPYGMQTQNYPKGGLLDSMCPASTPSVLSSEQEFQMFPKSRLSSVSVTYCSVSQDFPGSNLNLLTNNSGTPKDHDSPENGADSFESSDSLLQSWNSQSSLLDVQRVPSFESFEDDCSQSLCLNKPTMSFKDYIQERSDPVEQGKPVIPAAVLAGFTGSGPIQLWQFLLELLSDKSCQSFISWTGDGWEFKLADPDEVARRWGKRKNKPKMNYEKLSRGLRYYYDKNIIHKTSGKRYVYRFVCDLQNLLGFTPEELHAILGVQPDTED
To be noted: protein: recombinant; tags: N-terminal GST; dsDNA, one strand shown. Put shortly: as §1

The target of a further assay is T9, SPDEF (Homo sapiens, UniProt O95238 1-335).
T9 sequence: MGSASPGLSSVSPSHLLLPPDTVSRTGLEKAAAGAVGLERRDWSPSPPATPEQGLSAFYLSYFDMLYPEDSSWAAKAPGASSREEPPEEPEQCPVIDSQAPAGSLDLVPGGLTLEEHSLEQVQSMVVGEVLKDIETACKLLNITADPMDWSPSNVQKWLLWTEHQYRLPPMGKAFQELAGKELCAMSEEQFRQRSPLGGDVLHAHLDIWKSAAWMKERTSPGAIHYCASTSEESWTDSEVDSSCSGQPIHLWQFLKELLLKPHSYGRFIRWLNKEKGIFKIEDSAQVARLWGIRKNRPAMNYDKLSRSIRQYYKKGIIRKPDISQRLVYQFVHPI
The settings on record: protein: recombinant; tags: N-terminal GST; dsDNA, one strand shown. Put shortly: as §1

Another assay addresses T10, ETV7 (Homo sapiens, UniProt Q9Y603 1-341).
T10 sequence: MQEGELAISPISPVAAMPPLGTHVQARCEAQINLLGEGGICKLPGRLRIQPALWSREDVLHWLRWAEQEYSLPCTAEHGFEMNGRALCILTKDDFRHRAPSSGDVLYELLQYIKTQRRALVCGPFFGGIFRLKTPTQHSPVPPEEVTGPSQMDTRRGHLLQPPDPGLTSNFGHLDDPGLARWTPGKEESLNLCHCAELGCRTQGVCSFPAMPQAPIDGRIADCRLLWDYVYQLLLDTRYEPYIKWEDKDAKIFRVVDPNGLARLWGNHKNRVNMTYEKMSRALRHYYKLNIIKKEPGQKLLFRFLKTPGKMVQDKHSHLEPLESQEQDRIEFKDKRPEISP
To be noted: protein: recombinant; tags: N-terminal GST; dsDNA, one strand shown. In a few lines: as §1

The target of the next assay is T11, ELF5 (Homo sapiens, UniProt Q9UKW6-2 1-255).
T11 sequence: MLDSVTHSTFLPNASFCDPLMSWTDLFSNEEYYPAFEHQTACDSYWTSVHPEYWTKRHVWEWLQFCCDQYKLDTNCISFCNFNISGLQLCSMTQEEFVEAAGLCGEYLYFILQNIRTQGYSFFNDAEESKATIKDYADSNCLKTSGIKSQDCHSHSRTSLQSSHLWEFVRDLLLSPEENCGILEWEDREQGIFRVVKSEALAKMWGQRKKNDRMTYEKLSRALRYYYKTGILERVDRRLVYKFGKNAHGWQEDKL
To be noted: protein: recombinant; tags: N-terminal GST; dsDNA, one strand shown. Put shortly:
as §1

A further assay deals with T12, ETV3 (Homo sapiens, UniProt P41162-2 1-143).
T12 sequence: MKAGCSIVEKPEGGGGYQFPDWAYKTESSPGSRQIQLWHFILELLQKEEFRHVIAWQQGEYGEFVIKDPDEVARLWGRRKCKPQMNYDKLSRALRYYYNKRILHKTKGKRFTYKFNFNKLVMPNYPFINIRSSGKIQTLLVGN
The settings on record: protein: recombinant; tags: N-terminal GST; dsDNA, one strand shown. In a few lines:
as §1

The target in another assay is ETV6 (Homo sapiens, UniProt P41212 1-452). To be noted: protein: recombinant; tags: N-terminal GST; dsDNA, one strand shown. Put shortly: as §1
ETV6, sequence (P41212 whole entry): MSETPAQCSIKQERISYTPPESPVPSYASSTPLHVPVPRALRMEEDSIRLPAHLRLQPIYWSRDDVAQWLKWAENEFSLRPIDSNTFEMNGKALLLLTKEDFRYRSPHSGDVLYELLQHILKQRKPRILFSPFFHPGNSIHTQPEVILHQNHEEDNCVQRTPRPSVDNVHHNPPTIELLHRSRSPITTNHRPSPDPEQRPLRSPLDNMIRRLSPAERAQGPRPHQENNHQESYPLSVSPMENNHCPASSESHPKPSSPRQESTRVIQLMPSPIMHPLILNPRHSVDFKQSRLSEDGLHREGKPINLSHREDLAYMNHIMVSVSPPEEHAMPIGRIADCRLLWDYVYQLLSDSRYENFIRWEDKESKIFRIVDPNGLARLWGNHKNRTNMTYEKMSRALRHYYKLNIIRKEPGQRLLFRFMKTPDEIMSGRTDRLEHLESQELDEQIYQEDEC

ETV5, sequence (P41161 whole entry): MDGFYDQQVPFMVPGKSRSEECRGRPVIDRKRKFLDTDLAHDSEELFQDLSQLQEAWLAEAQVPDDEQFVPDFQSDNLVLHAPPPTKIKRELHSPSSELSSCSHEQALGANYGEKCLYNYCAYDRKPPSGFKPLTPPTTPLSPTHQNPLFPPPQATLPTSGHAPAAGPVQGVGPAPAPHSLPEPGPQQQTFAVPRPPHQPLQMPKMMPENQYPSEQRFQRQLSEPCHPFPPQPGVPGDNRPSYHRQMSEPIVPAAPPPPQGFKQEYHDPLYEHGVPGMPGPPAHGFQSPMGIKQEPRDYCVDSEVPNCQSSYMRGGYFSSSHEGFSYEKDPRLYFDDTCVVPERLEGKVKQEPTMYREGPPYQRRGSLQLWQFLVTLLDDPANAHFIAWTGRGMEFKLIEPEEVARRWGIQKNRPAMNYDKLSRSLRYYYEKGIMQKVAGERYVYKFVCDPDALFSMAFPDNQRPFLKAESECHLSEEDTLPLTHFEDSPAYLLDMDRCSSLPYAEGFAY
CRX, sequence (O43186 whole entry): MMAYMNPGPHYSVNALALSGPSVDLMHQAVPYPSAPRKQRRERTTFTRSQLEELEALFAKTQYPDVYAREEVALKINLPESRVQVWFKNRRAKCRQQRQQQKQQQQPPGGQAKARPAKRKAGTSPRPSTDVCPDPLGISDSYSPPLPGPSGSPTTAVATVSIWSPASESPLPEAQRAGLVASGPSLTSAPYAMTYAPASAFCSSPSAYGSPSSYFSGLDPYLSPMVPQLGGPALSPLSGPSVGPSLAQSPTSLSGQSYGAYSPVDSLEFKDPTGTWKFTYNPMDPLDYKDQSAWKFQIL

Take CCTCAG: the binding signal is 1.21 fold enrichment (6-mer frequency, TF over GST control) with FEV; 1.12 fold enrichment (6-mer frequency, TF over GST control) with ETV5; 1.07 fold enrichment (6-mer frequency, TF over GST control) with HSF1; 1.17 fold enrichment (6-mer frequency, TF over GST control) with SPIC; 1.3 fold enrichment (6-mer frequency, TF over GST control) in the assay with ELF4; 1.4 fold enrichment (6-mer frequency, TF over GST control) in the assay with ELK4. Also, the binding signal with ETV2 is 1.37 fold enrichment (6-mer frequency, TF over GST control); in the assay with ELF3, 1.35 fold enrichment (6-mer frequency, TF over GST control); with CRX it was 1.15 fold enrichment (6-mer frequency, TF over GST control); in the assay with ETV1, 1.13 fold enrichment (6-mer frequency, TF over GST control); with ERF, 1.35 fold enrichment (6-mer frequency, TF over GST control); with ETV3L, 1.27 fold enrichment (6-mer frequency, TF over GST control). The binding signal in the assay with ETS2 was 1.25 fold enrichment (6-mer frequency, TF over GST control); in the assay with SPDEF, 1.1 fold enrichment (6-mer frequency, TF over GST control); with ETV7 it was 1.1 fold enrichment (6-mer frequency, TF over GST control); with ELF5, 1.14 fold enrichment (6-mer frequency, TF over GST control); with ETV3, 1.17 fold enrichment (6-mer frequency, TF over GST control); with ETV6, 1.15 fold enrichment (6-mer frequency, TF over GST control).
